# A selection: hits, their analogues and other compounds. The true share with any hit is near 1.6%.
# KCNQ2 inh – KCNQ2 (rat) channel inhibition; O88943; CHO-K1 KCNQ2, FluxOR thallium flux, 20 min; active compounds read low; B-score at 10 µM; actives 1.1% (n = 310,000);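 active means fluorescence ratio B-score at most minus 3 library SDs, with starting brightness B-score within 2 library SDs, cut at about -5.5 in these data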
# KCNQ2 enhance – KCNQ2 (rat) channel potentiation. O88943. CHO-K1 KCNQ2, FluxOR thallium flux fluorescence; active compounds read high. B-score at 10 µM. actives 0.54% (n = 310,000). AID 2239;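 active means fluorescence ratio B-score at least 3 SD of library B-scores, with initial fluorescence B-score within 3 of them, cut at about 5.3 in these data; same plate scores as AID 2156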;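 further: B-score of peak minus minimum over baseline fluorescence ratio after K+ and Tl+ stimulus; positive B-score means potentiation of KCNQ2 with more thallium influx and brighter signal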
# Kir21 confirm – confirmation of mouse Kir2.1 potassium channel inhibitors | Tl flux remaining, % of negative control (active compounds read low), % at 10 µM | Kir2.1-expressing cells, FluxOR thallium flux fluorescence; active compounds read low | actives 41% (n = 2,300) | shares compounds with KCNQ2 enhance;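 active means Primary-screen hit whose thallium flux fell at least 3 control SD below untreated wells in both duplicates, with normal baseline fluorescence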;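 further: 0% = blank wells without stimulus and 100% = stimulated no-compound controls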
# Target sequence (P35561 whole entry, looked up): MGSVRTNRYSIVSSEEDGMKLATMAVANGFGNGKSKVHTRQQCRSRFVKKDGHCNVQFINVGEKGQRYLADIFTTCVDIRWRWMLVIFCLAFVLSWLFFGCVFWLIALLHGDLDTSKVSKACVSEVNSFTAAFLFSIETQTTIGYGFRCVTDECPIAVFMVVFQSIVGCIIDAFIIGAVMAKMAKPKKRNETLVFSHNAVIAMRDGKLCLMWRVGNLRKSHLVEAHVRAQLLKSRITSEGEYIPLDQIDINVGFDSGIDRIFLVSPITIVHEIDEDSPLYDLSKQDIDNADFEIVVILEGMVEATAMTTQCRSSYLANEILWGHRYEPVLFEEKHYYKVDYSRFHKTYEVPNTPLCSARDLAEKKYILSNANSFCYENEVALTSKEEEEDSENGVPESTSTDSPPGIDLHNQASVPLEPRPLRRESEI
# HEK293 ctr – counter-screen for Kir2.1 inhibitors: effect in parental HEK293 cells. FluxOR signal as % of negative control (100 = no effect), % at 10 µM. actives 19% (n = 2,300). AID 2105. shares compounds with KCNQ2 enhance. FluxOR thallium flux fluorescence; 0% = unstimulated blank wells;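 active means dye signal at least 3 control SD above or below untreated wells in both duplicates, raw fluorescence within 3, either direction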;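 further: percent is based on the flux ratio of peak minus minimum fluorescence over baseline F0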
# CHO-K1 Tl ctr – counter-screen for KCNQ2 potentiators: effect in parental CHO-K1 cells; FluxOR thallium flux fluorescence; zero = vehicle mean+3SD, 100% = vehicle-minus-blank window; activity increase over 3SD of controls, % at 10 µM; shares compounds with KCNQ2 enhance; actives 43% (n = 1,200); AID 2282;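 active means signal rise of at least 3 SD above the untreated control mean, in both duplicate wells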;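 further: counter screen of KCNQ2 potentiator hits so any rise reflects channel-independent effects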
# KCNQ1 sel pot – human KCNQ1 counter-target activity of KCNQ2 potentiators; shares compounds with KCNQ2 enhance; activation over 3SD threshold, % at 10 µM; CHO KCNQ1 stable, FluxOR thallium flux fluorescence; beyond 3SD, as % of vehicle-control signal; AID 2283; actives 28% (n = 1,200);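 active means fluorescence ratio rise of at least 3 SD of vehicle wells above their mean, in both replicate wells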;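 further: 0% = vehicle mean plus 3 SD and 100% = vehicle minus unstimulated blank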
# KCNQ2 pot confirm – rat KCNQ2 channel potentiator confirmation | CHO-KCNQ2 cells, FluxOR thallium flux fluorescence | shares compounds with KCNQ2 enhance | potentiation, less the hit threshold, % at 10 µM | actives 68% (n = 1,200);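 active means fluorescence ratio rising 3 SD or more over the vehicle control mean in both replicates, plus primary screen hit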;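 further: peak minus minimum thallium fluorescence divided by baseline after K/Tl stimulus; 0% = vehicle mean plus 3 SD and 100% = vehicle minus unstimulated blank difference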
# Kir2-1 sel – tests whether KCNQ2 potentiators also affect mouse Kir2.1. shares compounds with KCNQ2 enhance. HEK293 Kir2.1, FluxOR thallium flux fluorescence. activity over 3SD threshold, % at 10 µM. actives 2% (n = 1,200). AID 2345;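 active means fluorescence ratio rise of at least 3 SD above the vehicle-control mean, seen in both replicates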;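 further: 0% = vehicle mean plus 3 SD and 100% = vehicle minus no-stimulus blank window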
# KCNQ2 W236L pot – rat KCNQ2 W236L mutant potentiation by KCNQ2 potentiators | actives 10% (n = 940) | current increase over 3SD of negative controls (%), active compounds read high, % at 25 µM | shares compounds with KCNQ2 enhance | CHO KCNQ2-W236L, automated patch clamp current | AID 2558;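 active means current increase at least 3 SD of the untreated controls above them in both duplicate recordings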
# Starred values were filed as active, the others as inactive; i = inactive; x = no result given.
SMILES,KCNQ2 inh,KCNQ2 enhance,Kir21 confirm,HEK293 ctr,others
O=C(Nc1nonc1NC(=O)c1cccs1)c1cccs1,i,2.4,x,x,
CCN(CC)C(=O)Cn1cc(S(=O)(=O)CC(=O)Nc2ccc(C(N)=O)cc2)c2ccccc21,i,x,x,x,
C/C=C/c1ccc(OCC(O)CN2CCCCC2CC)c(OC)c1 (centres undefined),i,x,x,x,
O=C(c1ccc(Cl)cc1)C1CCN(Cc2ccccc2)CC1,i,x,20.5%*,i,
CC1=CCC[C@@H]2[C@@](C)(CC/C(C)=C/C(=O)O)[C@H](C)CC[C@@]12C,i,14.8*,i,135.5%*,CHO-K1 Tl ctr=68.4*;KCNQ1 sel pot=35.0*;KCNQ2 pot confirm=7.9*;Kir2-1 sel=-11.8;KCNQ2 W236L pot=i
NC(=O)c1c(NC(=O)Cc2ccccc2)sc2c1CCN(Cc1ccccc1)C2,i,x,x,x,
CCCOC(=O)Nc1cc(OC)ccc1[N+](=O)[O-],i,1.5,x,x,
Cc1ccc2[nH]c(=O)c(C(c3nnnn3C3CCCC3)N3CCCc4ccccc43)cc2c1 (centres undefined),i,0.06,x,x,
N#CC1=C(SCC(=O)NCc2ccccc2)NC(=O)CC1c1ccco1 (centres undefined),i,0.02,x,x,
CC(C)c1nc(SCC(=O)N2CCOCC2)c2c(=O)n(C)c(=O)n(C)c2n1,i,1.84,x,x,
CC(CCCN(C)C)C(Cc1ccccc1)c1ccccc1 (centres undefined),i,x,47.5%*,i,
CCOc1ccc(NC(=O)c2ccc3c(c2)CCN3S(C)(=O)=O)cc1,i,0.5,x,x,
CC1CCCCC1NC(=S)NC(=O)c1cccs1 (centres undefined),i,8.39*,i,187.5%*,CHO-K1 Tl ctr=43.9*;KCNQ1 sel pot=22.7*;KCNQ2 pot confirm=14.9*;Kir2-1 sel=-24.5;KCNQ2 W236L pot=i
CN(C)Cc1cc2ccccc2c2c1COC2,i,x,x,x,
O=C1NC(=S)S/C1=C\c1cc2ccccc2nc1N1CCCCC1,i,5.49*,i,i,CHO-K1 Tl ctr=23.3*;KCNQ1 sel pot=-16.8;KCNQ2 pot confirm=21.4*;Kir2-1 sel=-21.1;KCNQ2 W236L pot=i
O=C(NC1CC(=O)N(c2ccc(F)cc2)C1)C(=O)c1c[nH]c2ccccc12 (centres undefined),i,0.82,x,x,
COCCCNCCCCOc1c(Cl)cc(C)cc1Br,i,x,43.5%*,i,
COc1ccc(C(=O)Nc2nc(CC(=O)NCCc3ccccc3)cs2)cc1,i,x,x,x,
CC(C)C[C@H](N)c1nnc(S(=O)(=O)Cc2cccc(F)c2)o1,i,x,72.5%*,i,
CN1CCN(NC(=O)COc2cccc(C(F)(F)F)c2)CC1,i,x,x,x,
CCN(Cc1ccccc1)C(c1ccc(Cl)cc1)c1nnnn1C(C)(C)C (centres undefined),i,x,x,x,
O=C(CSc1nnc(Cc2ccccc2)c(=O)[nH]1)Nc1ccccc1,i,x,x,x,
CC1CCc2sc(C(=O)NNS(=O)(=O)c3ccc(F)c(F)c3F)cc2C1 (centres undefined),i,0.15,x,x,
CCOC(=O)Nc1c(O)ccc2oc(C)c(-c3ccccc3)c12,i,3.34,27.5%*,i,
Brc1ccc(CNc2ccc3ncccc3c2)cc1,i,x,x,x,
SMILES,KCNQ2 inh,KCNQ2 enhance,Kir21 confirm,HEK293 ctr,others
CC[C@@H](C)[C@H](CN[C@H](CNC)C(C)C)NC[C@@H](C)c1ccc(CC(C)C)cc1,i,x,26.5%*,i,
Cn1nnnc1SCC(=O)N1CCCc2ccccc21,i,0.15,x,x,
N/C(=N\OC(=O)c1ccccc1Cl)c1ccccc1,i,x,x,x,
COc1ccc2oc(C(=O)NC3(C)CCS(=O)(=O)C3)c(C)c2c1 (centres undefined),i,0.58,x,x,
O=C(OCC(=O)N1CCN(S(=O)(=O)c2ccc(Cl)cc2)CC1)c1cccc(OC(F)F)c1,i,11.1*,i,i,CHO-K1 Tl ctr=-7.9;KCNQ1 sel pot=-16.4;KCNQ2 pot confirm=12.5*;Kir2-1 sel=-29.4;KCNQ2 W236L pot=i
COc1cccc(CNc2ccc3[nH]c(=O)[nH]c3c2)c1OCc1ccc(F)cc1,i,4.06,x,x,
COc1cccc(C(=O)NCC(=O)NCc2cc(=O)n(C)c(=O)n2C)c1,i,1.54,x,x,
CC(C)(C)OC(=O)NCCc1nnc(SCc2c(Cl)cccc2Cl)o1,i,x,x,x,
CN(C)S(=O)(=O)c1cccc(CNCC2COc3ccccc3O2)c1 (centres undefined),i,x,x,x,
N#CC1=C(SCc2ccccc2)NC(=O)CC1c1ccco1 (centres undefined),i,x,41.0%*,i,
COC(=O)CCC(=O)N1CCCC(CO)(Cc2ccccc2C)C1 (centres undefined),i,0.29,x,x,
N#C/C(=C\c1cccnc1)C(=O)Nc1ccc(Cl)cc1,i,x,x,x,
Cc1ccc(C)c2[nH]c(=O)c(CCNC(=O)CCc3ccccc3)cc12,i,1.22,x,x,
COc1ccc(CC(=O)NC2CCSc3ccccc32)c(OC)c1 (centres undefined),i,x,72.0%*,i,
N=c1n(CCN2CCCC2)c2ccccc2n1CC(O)c1ccco1 (centres undefined),i,0.01,x,x,
COc1cc2c(cc1OC)C(CSc1ccccc1C(=O)O)=NC(C)(C)C2,i,x,x,x,
CCOC(=O)c1nc(Nc2cc(Cl)ccc2OC)c2ccccc2n1,i,x,x,x,
O=C(CN1CCC(Cc2ccccc2)CC1)Nc1ccc2c(c1)OCCO2,i,5.47*,x,x,CHO-K1 Tl ctr=-6.4;KCNQ1 sel pot=-17.3;KCNQ2 pot confirm=0.3*;Kir2-1 sel=-55.4;KCNQ2 W236L pot=i
CC(C)Oc1ccc(CN2CCC(n3nccc3NC(=O)CCc3ccccc3)CC2)cc1,i,0.3,x,x,
CC(Oc1cccc(Cl)c1)C(=O)N(C)CC(=O)Nc1ccc(N2CCOCC2)cc1 (centres undefined),i,1.58,x,x,
COc1ccc(C[C@H]2CN3C(=NC[C@@H]3Cc3ccccc3)N2C[C@H](C)NC(=O)CCC2CCCCC2)cc1,i,x,38.5%*,i,
CSC(=S)N/N=C/c1ccc(Br)cc1,i,7.11*,i,254.5%*,CHO-K1 Tl ctr=-3.8;KCNQ1 sel pot=38.7*;KCNQ2 pot confirm=-7.2;Kir2-1 sel=-22.7
Cc1ccccc1CNC(=O)CN(c1ccccc1Cl)S(C)(=O)=O,i,x,x,x,
CC(C)CN(C(=O)COC(=O)Cc1n[nH]c(=O)c2ccccc12)C1CCS(=O)(=O)C1 (centres undefined),i,x,x,x,
CC(C)(C)c1ccc(OCCC(=O)Nc2ccc(N3CCOCC3)cc2N2CCOCC2)cc1,i,7.97*,x,x,CHO-K1 Tl ctr=-5.7;KCNQ1 sel pot=-37.1;KCNQ2 pot confirm=-16.0;Kir2-1 sel=-43.7
SMILES,KCNQ2 inh,KCNQ2 enhance,Kir21 confirm,HEK293 ctr,others
COc1ccc2ccccc2c1CNC(C)CCc1ccccc1 (centres undefined),i,x,40.5%*,i,
O=C(O)CCC1c2cc3c4cc2OC2Oc5cc6c(cc51)C(CCC(=O)O)c1cc5c7cc1OC(O6)c1cc6cc(c1)Oc1cc(cc(C(=O)O)c1)Oc1cc8cc(c1)C(Oc1cc(c(cc1C5CCC(=O)O)C3CCC(=O)O)OC(O4)c1cc(cc(c1)Oc1cc(cc(C(=O)O)c1)O8)Oc1cc(cc(C(=O)O)c1)Oc1cc(cc2c1)Oc1cc(cc(C(=O)O)c1)O6)O7 (centres undefined),i,1.28,x,x,
Cc1ccc(/C=C(\NC(=O)c2ccc(C)cc2)c2nc(=S)[nH][nH]2)cc1,i,5.95*,i,i,CHO-K1 Tl ctr=-3.5;KCNQ1 sel pot=-23.2;KCNQ2 pot confirm=-17.8;Kir2-1 sel=-37.5
COc1ccc(S(=O)(=O)Nc2cc(S(=O)(=O)c3ccccc3)c(O)cc2C)cc1,i,0.29,x,x,
O=C(CCC1CCCCC1)Nc1ccccc1-c1ccccc1,i,11.6*,i,i,CHO-K1 Tl ctr=38.3*;KCNQ1 sel pot=-11.7;KCNQ2 pot confirm=74.1*;Kir2-1 sel=-41.3;KCNQ2 W236L pot=i
S=C(NCc1ccccc1)Nc1ccc(Cl)cc1,i,2.08,x,x,
